Assay results taken from PubChem BioAssay (Tox21).
Results filed as inconclusive are left out. A call without a number means that no potency is given here. Values without a mark were called inactive. Activity calls are given as the source filed them. Calls follow the shape of the dose curve; as a rule, active = well fitted curve in the direction sought with a large enough effect in the repeat runs; inconclusive = weak or mixed curves; inactive = no such curve, though single readings can be large; an effect the other way counts as inactive or inconclusive.

Legend:
[1] = qHTS RealTime-Glo MT Cell Viability Assay in HepG2 cells - 40 hour (AID 1224870); conditions: RealTime-Glo luminescence; series mostly up to 76.8 µM; also: nearly all actives have a fitted effect of over 50% in size
Method in brief: (§1)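 Real-time viability: cells seeded at 600 per well together with NanoLuc and cell-permeant prosubstrate, compounds added after 5 h incubation. Luminescence tracked at 0, 8, 16, 24, 32 and 40 h of exposure.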

[2] = A CellTox Green Cytotoxicity Assay to monitor cytotoxicity in HEK293 cells - 40 hour (AID 1224871); conditions: CellTox Green fluorescence; series mostly up to 76.8 µM; also: nearly all actives have a fitted effect of over 45% in size
Method in brief: (§2)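 HEK293 cells, 600/well, were preincubated 5 hours and then exposed to compounds at 37 C for up to 40 hours. A cell-impermeant cyanine dye staining dead-cell DNA was read by fluorescence at 0, 8, 16, 24, 32 and 40 h time points.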

[3] = qHTS RealTime-Glo MT Cell Viability Assay in HEK293 cells - 16 hour (AID 1224872); conditions: RealTime-Glo luminescence; series mostly up to 76.8 µM; also: top concentration of the series differs between compounds; nearly all actives have a fitted effect of over 50% in size
Method in brief: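 Luminescence generated by NanoLuc from substrate produced by living HEK293 cells served as the viability signal. Each value reflects the reading at its stated time point during continuous 40 h compound exposure at 37 C.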

[4] = qHTS RealTime-Glo MT Cell Viability Assay in HepG2 cells - 8 hour (AID 1224873); conditions: RealTime-Glo luminescence; series mostly up to 76.8 µM; also: nearly all actives have a fitted effect of over 55% in size
Method in brief: as §1

[5] = qHTS RealTime-Glo MT Cell Viability Assay in HEK293 cells - 40 hour (AID 1224874); conditions: RealTime-Glo luminescence; max response: active compounds read low; also: nearly all actives have a fitted effect of over 50% in size
Method in brief: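 600 cells/well were plated with the nonlytic NanoLuc/prosubstrate reagent, pre-incubated 5 h, then given 23 nL of compound in DMSO. Incubation at 37 C for 40 h, with luminescence from viable-cell-reduced substrate read repeatedly from 0 h.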

[6] = A CellTox Green Cytotoxicity Assay to monitor cytotoxicity in HEK293 cells - 24 hour (AID 1224875); conditions: CellTox Green fluorescence; series mostly up to 76.8 µM; also: nearly all actives have a fitted effect of over 45% in size; also: potency is read from the fitted curve at half-maximal effect
Method in brief: as §2

[7] = A CellTox Green Cytotoxicity Assay to monitor cytotoxicity in HepG2 cells - 16 hour (AID 1224876); conditions: CellTox Green fluorescence; series mostly up to 76.8 µM; also: nearly all actives have a fitted effect of over 45% in size
Method in brief: (§3)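 HepG2 cells, 600/well, preincubated 5 h with CellTox Green dye, then exposed to Tox21 compounds in DMSO at 37 C for up to 40 h. Dead-cell DNA fluorescence read at the indicated time point.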

[8] = qHTS RealTime-Glo MT Cell Viability Assay in HepG2 cells - 32 hour (AID 1224877); conditions: RealTime-Glo luminescence; series mostly up to 76.8 µM; also: nearly all actives have a fitted effect of over 55% in size
Method in brief: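 Tox21 10K library screened in qHTS format on HepG2 cells carrying RealTime-Glo reagents. Compounds were added after a 5 h preincubation, and the luminescent signal from continuous culture was measured repeatedly during 40 h treatment.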

[9] = A CellTox Green Cytotoxicity Assay to monitor cytotoxicity in HepG2 cells - 24 hour (AID 1224878); conditions: CellTox Green fluorescence; series mostly up to 76.8 µM; also: nearly all actives have a fitted effect of over 45% in size
Method in brief: as §3

[10] = A CellTox Green Cytotoxicity Assay to monitor cytotoxicity in HepG2 cells - 40 hour (AID 1224879); conditions: CellTox Green fluorescence; series mostly up to 76.8 µM; also: nearly all actives have a fitted effect of over 40% in size
Method in brief: as §3

| SMILES | Potency [1] | Potency [2] | Potency [3] | outcome [4] | max response [5] [%] | Potency [6] | Potency [7] | Potency [8] | Potency [9] | Potency [10] | activity change, negative = cytotoxic [1] | cytotoxicity increase [2] | activity change, negative = cytotoxicity [3] | viability change, negative = cytotoxic [4] | activity change [6] | cytotoxicity increase [7] | activity change, negative = cytotoxic [8] | cytotoxicity [9] | cytotoxicity increase [10] |
| --- | --- | --- | --- | --- | --- | --- | --- | --- | --- | --- | --- | --- | --- | --- | --- | --- | --- | --- | --- |
| OCCCCCCO | inactive | inactive | inactive | inactive | -17.6 | inactive | inactive | inactive | inactive | inactive |  |  |  |  |  |  |  |  |  |
| Cn1ccc2cc3c(cc21)CCN3C(=O)Nc1cccnc1 |  |  |  |  | -5.83 |  |  |  |  |  | -0.975% [at 15.8 µM] | -10.7% [at 15.8 µM] | -8.97% [at 15.8 µM] | -3.74% [at 15.8 µM] | -2.97% [at 15.8 µM, active compounds read high] | -8.93% [at 15.8 µM] | -1.69% [at 15.8 µM] | -8.65% [at 15.8 µM] | -12.1% [at 15.8 µM] |
| NC(N)=NS(=O)(=O)c1ccc(N)cc1 | inactive | inactive | inactive | inactive | -4.08 | inactive | inactive | inactive | inactive | inactive |  |  |  |  |  |  |  |  |  |
| CCCCNc1ccccc1 | inactive | inactive | inactive | inactive | 2.6 | inactive | inactive | inactive | inactive | inactive |  |  |  |  |  |  |  |  |  |
| O=Cc1ccccc1[N+](=O)[O-] | inactive | inactive | inactive | inactive | -5.52 | inactive | inactive | inactive | inactive | inactive |  |  |  |  |  |  |  |  |  |
| Cc1cc(C)c(NC(=O)CN(CC(=O)O)CC(=O)O)c(C)c1Br | inactive | inactive | inactive | inactive | -1.32 | inactive | inactive | inactive | inactive | inactive |  |  |  |  |  |  |  |  |  |
| CC12CCC(CC1=O)C2(C)C (stereo not given) | inactive | inactive | inactive | inactive | -2.19 | inactive | inactive | inactive | inactive | inactive |  |  |  |  |  |  |  |  |  |
| FC(F)(F)C(F)(F)C(F)(F)C(F)(F)C(F)(F)C(F)(F)C(F)(F)C(F)(F)C(F)(F)C(F)(F)F |  |  |  |  | -1.44 |  |  |  |  |  | -1.18% [at 6.97 µM] | -18% [at 6.97 µM] | -4.72% [at 6.97 µM] | 3.63% [at 6.97 µM] | -7.77% [at 6.97 µM, active compounds read high] | 1.39% [at 6.97 µM] | -2.37% [at 6.97 µM] | 4.69% [at 6.97 µM] | 1.66% [at 6.97 µM] |
| CCCC(C)C(=O)O (stereo not given) | inactive | inactive | inactive | inactive | -23.4 | inactive | inactive | inactive | inactive | inactive |  |  |  |  |  |  |  |  |  |
| NC1CCN(c2cccc(Cl)n2)CC1 | inactive | inactive | inactive | inactive | -1.03 | inactive | inactive | inactive | inactive | inactive |  |  |  |  |  |  |  |  |  |
| CCO[Si](C)(OCC)OCC | inactive | inactive | inactive | inactive | 3.57 | inactive | inactive | inactive | inactive | inactive |  |  |  |  |  |  |  |  |  |
| Cc1nccn1CC1CCc2c(c3ccccc3n2C)C1=O (stereo not given) | inactive | inactive | inactive | inactive | -14.4 | inactive | inactive | inactive | inactive | inactive |  |  |  |  |  |  |  |  |  |
| COc1cc(CCC(C)=O)ccc1O | inactive | inactive | inactive | inactive | -0.231 | inactive | inactive | inactive | inactive | inactive |  |  |  |  |  |  |  |  |  |
| O=C(CCOCCOCCOCCOCCC(=O)Nc1c(I)cc(I)c(C(=O)O)c1I)Nc1c(I)cc(I)c(C(=O)O)c1I | inactive | inactive | inactive | inactive | -0.881 | inactive | inactive | inactive | inactive | inactive |  |  |  |  |  |  |  |  |  |
| COc1cc(C)cc(O)c1 | inactive | inactive | inactive | inactive | -14.5 | inactive | inactive | inactive | inactive | inactive |  |  |  |  |  |  |  |  |  |
| C=C(C)C(=O)NCCCN(C)C | inactive | inactive | inactive | inactive | 9.44 | 34.7 nM (active) | inactive | inactive | inactive | inactive |  |  |  |  |  |  |  |  |  |
| O=C(O)c1ccc[n+]([O-])c1 | inactive | inactive | inactive | inactive | 8.34 | inactive | inactive | inactive | inactive | inactive |  |  |  |  |  |  |  |  |  |
| c1ccc2cnncc2c1 | inactive | inactive | inactive | inactive | 12.8 | inactive | inactive | inactive | inactive | inactive |  |  |  |  |  |  |  |  |  |
| CCC(C(=O)NC(N)=O)c1ccccc1 (stereo not given) | inactive | inactive | inactive | inactive | 5.63 | inactive | inactive | inactive | inactive | inactive |  |  |  |  |  |  |  |  |  |
| C=CC(=O)N1CCOCC1 | inactive | inactive | inactive | inactive | -1.69 | inactive | inactive | inactive | inactive | inactive |  |  |  |  |  |  |  |  |  |
| NC(=S)Nc1cccc2ccccc12 |  |  |  |  | 16.5 |  |  |  |  |  | -4.8% [at 6.97 µM] | 0.339% [at 6.97 µM] | 14.8% [at 6.97 µM] | 2.4% [at 6.97 µM] | 0.127% [at 6.97 µM, active compounds read high] | 1.42% [at 6.97 µM] | -0.0723% [at 6.97 µM] | -1.06% [at 6.97 µM] | 2.43% [at 6.97 µM] |
| CSc1ccc(C=O)cc1 | inactive | inactive | inactive | inactive | 0.555 | inactive | inactive | inactive | inactive | inactive |  |  |  |  |  |  |  |  |  |
| NCCN1CCNC1=O | inactive | inactive | inactive | inactive | 0.993 | inactive | inactive | inactive | inactive | inactive |  |  |  |  |  |  |  |  |  |
| CC(O)CN(CCCN(C)C)CCCN(C)C (stereo not given) | inactive | inactive | inactive | inactive | -1.59 | inactive | inactive | inactive | inactive | inactive |  |  |  |  |  |  |  |  |  |
| Cc1ncc(CSSCc2cnc(C)c(O)c2CO)c(CO)c1O | inactive | inactive | inactive | inactive | 5.83 | inactive | inactive | inactive | inactive | inactive |  |  |  |  |  |  |  |  |  |
| CCCC=O | inactive | inactive | inactive | inactive | 6.1 | inactive | inactive | inactive | inactive | inactive |  |  |  |  |  |  |  |  |  |
| C=C(C)C(=O)OCCC(C)OC(=O)C(=C)C (stereo not given) | inactive | inactive | inactive | inactive | 8.52 | inactive | inactive | inactive | inactive | inactive |  |  |  |  |  |  |  |  |  |
